D1 antagonist = human D1 dopamine receptor antagonism. P21728. HEK293 TREx D1 cells, calcium flux, dopamine EC80; active compounds read low. activity change, negative = inhibition, % at 10 µM. 3.2% of 360,000 active. AID 504652; in the data active = activity change below about -30%; also: % is scaled to controls: 0 for no effect and ±100 for the full control effect
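Using tetracycline-induced force-coupled D1 Hek293 cells and a calcium dye, signals were followed for 180 s after compound, then for 180 s after EC80 dopamine, to detect inhibitors.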
TRHR enhancer-1 = TRH receptor (human) allosteric enhancement | P34981 | TRHR cells, fluo-8 calcium fluorescence, EC20 TRH enhancement | enhancement, % at 2 µM | 0.66% of 360,000 active | AID 493056; in the data active = enhancement above about 30%; also: 0% is about no effect
Target sequence (P34981 whole entry, looked up): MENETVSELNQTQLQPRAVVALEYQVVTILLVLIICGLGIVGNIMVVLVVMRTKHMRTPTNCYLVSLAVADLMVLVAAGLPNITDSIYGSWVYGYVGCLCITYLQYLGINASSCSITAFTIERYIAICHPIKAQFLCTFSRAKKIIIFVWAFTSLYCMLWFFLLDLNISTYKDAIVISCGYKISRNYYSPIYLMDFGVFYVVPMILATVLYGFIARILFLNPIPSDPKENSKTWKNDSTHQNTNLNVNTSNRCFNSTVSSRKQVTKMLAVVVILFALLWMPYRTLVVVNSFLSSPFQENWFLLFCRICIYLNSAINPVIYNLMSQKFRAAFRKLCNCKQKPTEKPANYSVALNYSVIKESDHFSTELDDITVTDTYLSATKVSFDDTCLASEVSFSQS
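TRHR-expressing cells loaded with fluo-8 calcium dye were read kinetically (ex 480/em 530) during compound addition, then stimulated with an EC20 of TRH (10 nM final). Enhancement of the Gq-mediated intracellular calcium response was scored.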
D1 ag = agonists of human D1 dopamine receptor | HEK293 T-REx D1 cells, calcium flux, agonist mode | activation, % at 2 µM | 1% of 360,000 active | AID 504660; also: 0% is about no effect
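Agonism was scored from calcium flux recorded over 180 s (1 read/s) after pintool compound addition, following a 10-cycle baseline. Cells were inducible force-coupled HEK293 TREx D1, plated overnight at 30 C and loaded with no-wash calcium dye.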
D1 PAM = human D1 dopamine receptor positive modulation; 0.036% of 360,000 active; potentiation, % at 10 µM; P21728; HEK293 TREx D1 cells, calcium flux, dopamine EC20 potentiation; in the data active = potentiation above about 30%; also: 0% is about no effect
TRHR agonist-1 = activates the human TRH receptor | activation, % at 2 µM | TRHR cells, calcium flux fluo-8, FDSS agonist mode | 0.18% of 360,000 active; also: 0% is about no effect
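Steps: seed TRHR cells overnight; add fluo-8 no-wash Ca dye, RT 30 min–1.5 h; record 10 s baseline; pin-transfer compounds; monitor fluorescence 1 cycle/s for the agonist window. Calcium increases flag candidate agonists.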
TRHR enhancer-2 = human TRH receptor allosteric enhancement confirmation | TRH receptor cell assay, enhancer confirmation qHTS | shares compounds with TRHR enhancer-1 | activity change, negative = inhibition, % at 46.1 µM | 970 tested, under 10 active; active = well fitted curve in the direction sought with a large enough effect; inconclusive = small, poorly fitted or top-dose-only effect, or another doubt; inactive = no such curve, though single readings can be large; an effect the other way counts as inactive or inconclusive;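 also: compound effect scored on response to added TRH at EC20 of 10 nM; 0% is about no effect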
TRHR agonist-2 = human TRH receptor agonism confirmation; 8% of 970 active; Potency, µM (titrated, usually from 46.1 µM), for the others: at the highest dose activation, most hits filed as activators; shares compounds with TRHR enhancer-1; TRHR-expressing cells, agonist activation read-out; active = well fitted curve in the direction sought with a large enough effect; inconclusive = small, poorly fitted or top-dose-only effect, or another doubt; inactive = no such curve, though single readings can be large; an effect the other way counts as inactive or inconclusive; also: potency is read from the fitted curve at half-maximal effect; 0% is about no effect; nearly all actives have a fitted effect of over 75% in size
Starred values were filed as active, the others as inactive; u = inconclusive; x = no result given. Compounds with a hit are over-represented: about 4.7% of the library has one in this group of screens. Rule as the data show it, unless noted: active = activation above about 30%; inactive = the rest.

SMILES	D1 antagonist	TRHR enhancer-1	D1 ag	D1 PAM	TRHR agonist-1	TRHR enhancer-2	TRHR agonist-2
CCn1c(=O)n(CC)c2cc(N3CCCCC3)c(NC(=O)Nc3cc(C)cc(C)c3)cc21	0	0	12	-4	0	x	x
CC1Cc2ccccc2N1C(=O)CSc1nnc2sc3ccccc3n12 (centres undefined)	-3	63*	0	2	0	1	-1%
Cc1ccc(NC(=O)COC(=O)C2CSC3(C)CCC(=O)N23)cc1S(=O)(=O)N1CCOCC1 (centres undefined)	-38*	42*	4	-7	2	-3	-1%
Cc1ccc2cc3c(NC(=O)C4CCCO4)nn(CC(C)C)c3nc2c1 (centres undefined)	x	47*	3	-1	0	u	1%
COc1ccccc1C(=O)Oc1ccc2c(c1)O/C(=C\c1ccncc1)C2=O	33	-3	36*	-4	29	-8	u
C=CCN(Cc1cn(C)nc1-c1cccc(Cl)c1)C1CCS(=O)(=O)C1 (centres undefined)	1	46*	0	-2	0	-3	0%
COc1ccc(N2CCN(C(=O)C(C)n3c(=O)cc(C(F)(F)F)c4c(C)nn(C)c43)CC2)cc1 (centres undefined)	21	-3	0	-1	-1	x	x
CCOc1cc(/C=C/C(=O)Nc2ccc(C(=O)NCCN(CC)CC)cc2)ccc1OCC(C)C	-41*	42*	5	-11	0	2	1%
CC(C)Oc1ccc(/C=C(/NC(=O)c2ccccc2)C(=O)NCCC(=O)O)cc1	-16	47*	1	-1	0	-2	0%
CCOC(=O)Cc1ccc(NC(=O)N(Cc2ccc(CC)cc2)Cc2cn[nH]c2-c2ccc(OC)cc2)cc1	-6	-8	0	0	0	x	x
Cc1ccc(N=C2NC(=O)CC(C(=O)Nc3cc(C(F)(F)F)ccc3Cl)S2)cc1 (centres undefined)	-2	4	0	-2	0	x	x
O=C(c1cccc([N+](=O)[O-])c1)N1c2nc(-c3ccco3)nn2C2(CCCCC2)[C@@H]2CCCC[C@@H]21	5	-2	-1	1	-1	x	x
O=C(NCCc1ccccc1)c1cc(Sc2ccc(F)cc2F)nc2ccccc12	-7	-4	6	-2	1	x	x
C=CCn1c(C)cc(-c2csc(NC(=O)C3=COCCO3)n2)c1C	19	59*	2	-8	0	-9	0%
CCc1ccc(S(=O)(=O)/N=C2\C=C(NS(=O)(=O)c3ccccc3)C(=O)c3ccccc32)cc1	-19	49*	-1	-2	-1	-7	2%
N=C1/C(=C\c2coc3ccc(O)cc3c2=O)C(=O)N=C2SC=CN12	-13	3	132*	-2	59*	0	9.2µM*
Cc1cccc(S(=O)(=O)Nc2nc3ccccc3nc2Nc2ccc3c(c2)OCO3)c1	-11	44*	20	-6	0	-10	2%
COc1ccc(NC(=S)Nc2ccc3snnc3c2)cc1	-13	-8	4	-5	0	x	x
O=C(Nc1ccc(F)cc1)c1cncs1	-4	-1	2	-10	0	x	x
CCc1ccc(C(=O)CC2(O)C(=O)N(Cc3ccc(C)cc3)c3ccccc32)cc1 (centres undefined)	-4	-7	-1	2	0	x	x
Cc1ccccc1NC(=O)c1ccc(S(=O)(=O)N(C)C)cc1	-10	45*	2	-1	-1	-4	-1%
COc1ccc(S(=O)(=O)N2CCC(c3nnnn3-c3ccccc3)CC2)cc1OC	-5	0	9	3	0	x	x
CCCCc1cc(=O)oc2cc(OCC(=O)N(CC)CC)c(Cl)cc12	5	66*	3	-8	0	-5	0%
Cc1oc(-c2ccccc2)nc1C(=O)OCC(=O)NC(=O)NCC(C)C	-14	49*	0	-4	0	-4	-1%
N#Cc1cc(-c2ccccc2)nc(NN)n1	-12	48*	3	-3	0	-16	-1%
SMILES	D1 antagonist	TRHR enhancer-1	D1 ag	D1 PAM	TRHR agonist-1	TRHR enhancer-2	TRHR agonist-2
CCc1cccc(C)c1NC(=O)Cn1cc2c(n1)CCCC2	-2	-4	8	-2	1	x	x
Cc1ccc(CN2c3ccccc3-c3nc(SCC(=O)Nc4c(C)cc(C)cc4C)ncc3S2(=O)=O)cc1	8	4	7	-4	-1	x	x
C/C(=N\NC(=O)c1ccc(Cn2cc(Br)cn2)o1)c1ccc(NC(=O)c2ccoc2C)cc1	-43*	61*	1	-4	0	10	8%
C/C(CC(=O)Nc1cccc(C(F)(F)F)c1)=N\NC(=O)Cc1ccccc1	4	58*	5	-11	0	2	1%
O=[N+]([O-])c1ccc2[nH]c(O)c(N=Nc3ccc(F)cc3)c2c1	20	-13	3	-3	0	x	x
O=C(O)c1ccccc1Sc1ncnc2sc3c(c12)CCC3	18	43*	2	-2	0	-4	0%
CC(NCCC1(C(C)C)CCOC(C)(C)C1)c1cccs1 (centres undefined)	10	52*	4	2	0	-4	3%
Cc1cc(=O)oc2cc(OCCc3ccccc3)ccc12	10	-4	4	-15	0	x	x
COc1ccc2nc(-c3ccccn3)[nH]c2c1	-2	46*	2	-4	0	-3	2%
CCOC(=O)C1=C(CN2CCCCCC2)NC(=O)NC1c1ccc2c(c1)OCO2 (centres undefined)	11	-6	7	-1	0	x	x
CCc1nnc(SCC(=O)Nc2ccc(F)cc2F)c2cc3sc(C)cc3n12	-3	0	1	-2	-2	x	x
CCc1cccc2sc(NC(=O)C3CC3)nc12	4	42*	2	-10	0	0	u
COc1ccc(CN(C(=O)c2nsc(Cl)c2Cl)C(C(=O)NC2CCCCC2)c2ccc(OC)cc2)cc1 (centres undefined)	5	-7	1	-4	2	x	x
COc1cc(OC)c(OC)cc1/C=C1\Oc2cc(OS(C)(=O)=O)ccc2C1=O	-22	-1	53*	-1	38*	-10	u
Cc1ccc(CNC(=O)c2cccc3c2C(=O)c2ccc(N4CCCCC4)cc2S3(=O)=O)cc1	17	12	97*	5	36*	-6	21µM*
Cc1nc2cc(O)ccc2n1C	8	61*	1	-4	2	-3	1%
O=C(Nc1cccc([N+](=O)[O-])c1)C1C2CCCCC21 (centres undefined)	-9	-5	11	-1	1	x	x
CC12CCC(=O)N1C(C(=O)N1CCN(c3ccccc3)CC1)CS2 (centres undefined)	-16	-11	3	-1	0	x	x
OC(CNCc1ccncc1)c1ccccc1 (centres undefined)	-2	11	6	-2	2	x	x
O=C(NC1CCCCC1)N(Cc1nc2ccccc2c(=O)[nH]1)C1CCCCC1	-3	-5	0	9	1	x	x
Clc1ccc(Oc2cnns2)cc1Cl	-4	44*	4	-8	0	6	1%

Screens from PubChem.
